{"source": "paper PMC5540273", "about": "(PLoS ONE, 2017);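 also: kd values determined as follow-up on hits from a single-replicate KINOMEscan panel screen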", "data": [{"test_system": "CHEK1", "units": {"Kd": "µM"}, "values": [{"compound": "COc1cccc(C2=C(Nc3cc(Cl)c(O)c(Cl)c3)C(=O)NC2=O)c1", "note": "[SB-390767]", "Kd": "> 10"}, {"compound": "COc1ccc(Nc2nccc(N3CCC(NC(=O)c4cc5ccccc5s4)C3)n2)cc1", "note": "(stereo not shown) [GSK1379738]", "Kd": "> 10"}, {"compound": "COc1ccc(Nc2nccc(-c3ccc(NC(=O)c4cc5cc(F)ccc5[nH]4)cc3)n2)cc1", "note": "[GSK1229496]", "Kd": "> 10"}, {"compound": "Cc1ccccc1-c1cc(-c2c[nH]nc2-c2ccccn2)ccn1", "note": "[GW680061]", "Kd": "> 10"}, {"compound": "CS(=O)(=O)CCNCc1nc(-c2ccc3ncnc(Nc4ccc(OCc5ccccc5)c(Cl)c4)c3c2)cs1.Cl", "note": "[GW582764]", "Kd": "> 10"}, {"compound": "FC(F)(F)c1ccccc1-c1cc(-c2c[nH]nc2-c2ccccn2)ccn1", "note": "[GW679396]", "Kd": "> 10"}, {"compound": "COC(=O)C(Cc1ccccc1)NC(=O)NC1CCN(c2ccnc(Nc3ccc(F)cc3)n2)C1", "note": "(stereo not shown) [GSK1379714]", "Kd": "> 10"}]}, {"test_system": "CHEK2", "units": {"Kd": "nM"}, "values": [{"compound": "CC(C)c1cc(-c2ccc3c(N)n[nH]c3c2)nc(N)n1", "note": "[GSK2250882]", "Kd": 320}, {"compound": "COc1ccc(Nc2nccc(NCCNC(=O)Nc3cc(C)ccc3C)n2)cc1", "note": "[GSK1379899]", "Kd": "> 10000"}, {"compound": "CNc1cc(-c2ccc3c(N)n[nH]c3c2)nc(N)n1", "note": "[GSK2224810]", "Kd": 2000}]}, {"test_system": "CIT", "units": {"Kd": "nM"}, "values": [{"compound": "COc1cccc(NC(=O)Nc2ccc(C)c(-c3ccc(C(=O)Nc4ccncc4)cc3)c2)c1", "note": "[GSK1398474]", "Kd": 280}, {"compound": "Cc1ccc(NC(=O)Nc2ccccc2)cc1-c1ccc(C(=O)Nc2ccncc2)cc1", "note": "[GSK1398471]", "Kd": 540}, {"compound": "Cc1ccc(NC(=O)Nc2ccc(Cl)cc2)cc1-c1ccc(C(=O)Nc2ccncc2)cc1", "note": "[GSK1398472]", "Kd": 430}, {"compound": "Cl.Cl.Cl.N#Cc1ccc(CCNc2nccc(-c3cccc(CN4CCNCC4)c3)n2)cc1", "note": "[GSK2137462]", "Kd": 8600}, {"compound": "CNc1nc(-c2ccc3c(N)n[nH]c3c2)cc(N2C[C@@H](C(=O)Nc3ccccc3)CC[C@H]2C)n1", "note": "[GSK2298859]", "Kd": 500}, {"compound": "Cc1ccc(NC(=O)Nc2ccccc2F)cc1-c1ccc(C(=O)Nc2ccncc2)cc1", "note": "[GSK1398477]", "Kd": 570}, {"compound": "Fc1ccc(-c2nn3cccc(F)c3c2-c2ccncc2)cc1", "note": "[GW475620]", "Kd": 310}, {"compound": "Fc1ccc(-c2nc3n(c2-c2ccncc2)CCS3)cc1", "note": "[GI98581]", "Kd": 760}, {"compound": "Nc1nccc(-c2c(-c3ccc(F)cc3)ncn2C2CCN(Cc3ccccc3)CC2)n1", "note": "[SB-219980]", "Kd": 130}, {"compound": "Cc1cccc2c(-c3ccncn3)c(-c3ccc(F)cc3)nn12", "note": "[GW515532]", "Kd": 2500}, {"compound": "CC[C@@H]1CO[C@H](C(=O)Nc2ccccc2)CN1c1cc(-c2ccc3c(N)n[nH]c3c2)nc(NC)n1", "note": "[GSK2376236]", "Kd": 200}, {"compound": "Fc1ccc(-c2nc[nH]c2-c2ccncc2)cc1", "note": "[SB-217360]", "Kd": 310}]}, {"test_system": "CLK1", "units": {"Kd": "nM"}, "values": [{"compound": "COc1ccc(CSc2nnc(-c3ccc4nccn4c3)o2)cc1C(F)(F)F", "Kd": 70}, {"compound": "COc1ccc(CSc2nnc(-c3ccc4ncsc4c3)o2)cc1C(F)(F)F", "Kd": 170}, {"compound": "CNc1cc(-c2ccc3c(N)n[nH]c3c2)nc(N)n1", "note": "[GSK2224810]", "Kd": 330}, {"compound": "Cc1cccc2c(-c3ccncn3)c(-c3ccc(F)cc3)nn12", "note": "[GW515532]", "Kd": "> 10000"}, {"compound": "CNCc1ccc2nc(NC(=O)c3ccc(C(C)(C)C)cc3)cn2c1", "Kd": 7500}]}, {"test_system": "CLK2", "units": {"Kd": "nM"}, "values": [{"compound": "COc1ccc(CSc2nnc(-c3ccc4nccn4c3)o2)cc1C(F)(F)F", "Kd": 150}, {"compound": "COC(=O)c1cccc(NC(=O)NC2CCN(c3ccnc(Nc4ccc(OC)cc4)n3)C2)c1", "note": "(stereo not shown) [GSK1379746]", "Kd": "> 10000"}, {"compound": "CNc1cc(-c2ccc3c(N)n[nH]c3c2)nc(N)n1", "note": "[GSK2224810]", "Kd": 410}, {"compound": "Cc1ccc(NC(=O)c2ccc(Cl)cc2)cc1-c1ccc(C(=O)Nc2ccncc2)cc1", "note": "[GSK1398467]", "Kd": "> 10000"}]}]}
